# Assay outcomes (PubChem)
# Shown are actives, neighbours in structure and some others; about 2.4% of the full set was active somewhere.
# Pol eta inh: blocks human DNA polymerase eta activity. Q9Y253. recombinant Pol eta, fluorescent DNA replication assay. Potency, µM (top dose mostly 114 µM), inactives show top-dose activity change, negative = inhibition, most hits filed as inhibitors. hit rate 1.2% among 390,000; note: % is set by controls: 0 for no effect and ±100 for the full control effect
#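 Pol eta at 10 nM preincubated with compounds 15 min at room temperature; reaction started with fluorescent substrate (50 nM final) and read kinetically at 0 and 10 min.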
# Pol iota inh: blocks human DNA polymerase iota activity | Q9UNA4 | Pol iota fluorescent replication assay, 10 min | Potency, µM (doses to about 115 µM), for the others: at the highest dose activity, negative = inhibition, usual class: inhibitors | hit rate 1% among 390,000 | AID 588590
#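 Fluorescent replication assay read twice, at 0 min and 10 min after adding 50 nM (final) substrate. Enzyme (10 nM) and compounds were first incubated 15 min at room temperature; enzyme-free buffer wells were negative controls.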
# WRN helicase inh: blocks human WRN helicase | Q14191 | WRN helicase unwinding, fluorescent forked duplex, kinetic | Potency, µM (highest dose often 114 µM), inactives show at the top dose activity change, negative = inhibition, hits mostly inhibitors | hit rate 0.46% among 360,000 | AID 651768; note: % is set by controls: 0 for no effect and ±100 for the full control effect; nearly all actives have a fitted effect of over 55% in size
#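 Primary qHTS, 1536-well format. 20 nM WRN + compound, 15 min RT; start with 100 nM forked fluorophore/quencher duplex, 2 mM ATP (final); kinetic read ex 525/em 598 nm.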
# POLK inh: blocks human DNA polymerase kappa activity. Q9UBT6. purified Pol kappa, fluorescent DNA synthesis assay, 10 min. Potency, µM (titrated, usually from 107 µM), for inactives: top-dose activity, negative = inhibition, usual class: inhibitors. hit rate 0.53% among 400,000; note: % is set by controls: 0 for no effect and ±100 for the full control effect
# Target sequence (Q9UBT6 whole entry, looked up): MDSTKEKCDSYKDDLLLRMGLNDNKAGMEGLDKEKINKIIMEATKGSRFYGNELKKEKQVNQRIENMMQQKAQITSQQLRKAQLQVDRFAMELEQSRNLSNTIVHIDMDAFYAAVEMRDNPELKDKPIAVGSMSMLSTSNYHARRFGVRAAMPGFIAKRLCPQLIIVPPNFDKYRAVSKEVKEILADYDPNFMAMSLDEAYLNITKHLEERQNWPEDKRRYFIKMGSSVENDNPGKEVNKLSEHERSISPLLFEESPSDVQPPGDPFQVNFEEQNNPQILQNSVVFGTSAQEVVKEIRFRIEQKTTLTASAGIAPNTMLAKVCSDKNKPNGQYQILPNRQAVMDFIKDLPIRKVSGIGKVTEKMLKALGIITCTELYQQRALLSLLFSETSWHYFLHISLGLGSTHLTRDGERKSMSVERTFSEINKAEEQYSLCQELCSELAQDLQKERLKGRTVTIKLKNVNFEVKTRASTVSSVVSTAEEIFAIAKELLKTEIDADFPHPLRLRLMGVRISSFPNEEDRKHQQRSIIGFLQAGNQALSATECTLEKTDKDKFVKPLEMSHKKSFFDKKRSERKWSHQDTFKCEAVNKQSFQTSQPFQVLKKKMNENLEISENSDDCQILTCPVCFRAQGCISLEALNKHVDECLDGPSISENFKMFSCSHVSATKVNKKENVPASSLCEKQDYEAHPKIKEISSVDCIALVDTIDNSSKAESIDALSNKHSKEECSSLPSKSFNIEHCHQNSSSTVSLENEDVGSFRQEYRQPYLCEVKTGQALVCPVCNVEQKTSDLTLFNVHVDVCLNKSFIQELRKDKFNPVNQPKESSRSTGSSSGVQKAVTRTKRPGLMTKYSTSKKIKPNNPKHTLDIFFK
#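 10 nM Pol kappa preincubated 15 min at room temperature with compounds, then reaction started with substrate at 50 nM final. Fluorescence read kinetically at 0 and 10 min; buffer-only wells served as negative control.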
# Pol beta inh: DNA polymerase beta (human) inhibition; Pol beta primer extension/strand displacement, fluorescence kinetic; P06746; hit rate 1.3% among 340,000; Potency, µM (series often up to 114 µM), without a hit: top-dose activity change, negative = inhibition, hits mostly inhibitors; note: % is set by controls: 0 for no effect and ±100 for the full control effect
#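 Pol beta (10 nM) and compounds were preincubated 15 min at room temperature, then 50 nM substrate (final) started primer extension/strand displacement. Reads were taken at 0 and 10 min; concentration-response data were fitted to a four-parameter Hill equation.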
# FEN1 inhibitor: human FEN1 inhibition; hit rate 0.35% among 390,000; Potency, µM (doses to about 114 µM), for the others: at the top dose activity change, negative = inhibition, actives largely listed as inhibitors; Recombinant FEN1 flap cleavage, fluorescence, 15 min; P39748; note: % is set by controls: 0 for no effect and ±100 for the full control effect; nearly all actives have a fitted effect of over 65% in size
#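 Concentration–response screening of FEN1 (10 nM): 15 min compound preincubation at room temperature, reaction started with 50 nM substrate and read at 0 and 15 min. Corrected, normalized data were fitted by a four-parameter Hill equation.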
# * = called active by the depositor; ? = inconclusive; nt = no result given; ! = a repeat was not active; [ ] = dose if it differs, or a comment. Calls come from the whole dose curve; as a rule, active = well fitted curve in the direction sought with a large enough effect; inconclusive = small, poorly fitted or top-dose-only effect, or another doubt; inactive = no such curve, though single readings can be large; an effect the other way counts as inactive or inconclusive. Potency is the fitted concentration of half-maximal effect.
SMILES,Pol eta inh,Pol iota inh,WRN helicase inh,POLK inh,Pol beta inh,FEN1 inhibitor
CC(N)C(=O)NCC(=O)NC1CSSCC(C(=O)O)NC(=O)C(CO)NC(=O)C(C(C)O)NC(=O)C(Cc2ccccc2)NC(=O)C(C(C)O)NC(=O)C(CCCCN)NC(=O)C(Cc2c[nH]c3ccccc23)NC(=O)C(Cc2ccccc2)NC(=O)C(Cc2ccccc2)NC(=O)C(CC(N)=O)NC(=O)C(CCCCN)NC1=O (centres undefined),nt,nt,nt,1%[19.4 µM],nt,nt
Cc1ccc(N2C(=O)NC(=O)/C(=C/c3cnn(-c4ccc(C)cc4)c3)C2=O)cc1,8%,3%,-19%,-19%,36%,3%
CCOc1cc(C=C2C(=O)NC(=S)NC2=O)ccc1O,-14%,?,50µM*,-14%,nt,-15%
Cc1ccc(NP(=O)(Oc2ccccc2F)Oc2ccccc2F)cc1C,-17%,89µM*,-17%,?,-17%,-34%
O=C(Cc1ccccc1)OCc1ccccc1,-10%,6%,-4%,0%,nt,4%
CC(C)[C@H]1C(=O)N2CCC[C@H]2[C@]2(O)O[C@](NC(=O)[C@@H]3C=C4c5cccc6[nH]cc(c56)C[C@H]4N(C)C3)(C(C)C)C(=O)N12,-12%,22µM*,-6%,-35%,-3%,-10%
Cc1cccc(NP(=O)(Oc2ccccc2F)Oc2ccccc2F)c1,-11%,3%,-6%,-11%,-15%,-20%
Cc1[nH]n(-c2ccccc2)c(=O)c1C(c1cccc([N+](=O)[O-])c1O)c1c(C)[nH]n(-c2ccccc2)c1=O,-21%,0.28µM*,?,-12%,0%,-13%
COc1cc(/C=C/c2nc3ccccc3c(=O)n2-c2cccc(O)c2)ccc1O,?,18µM*,?,?,?,?
O=C1NC(=O)C(=Cc2cc3c(cc2[N+](=O)[O-])OCO3)C(=O)N1,-8%,?,71µM*,-5%,-26%,15%
O=C(O)c1cccc2c1NC(c1cccc([N+](=O)[O-])c1)C1CC(Sc3ccccc3[N+](=O)[O-])C(Cl)C21 (centres undefined),32µM*,?,-32%,?,?,-26%
O=C1NC(=O)N(c2ccccc2)C(=O)/C1=C/c1ccc(Sc2ccccc2)o1,?,14%,45µM*,?,36%,7%
CC[n+]1c(/C=C/N(C)c2ccccc2)sc2ccc(Cl)cc21,-7%,?,50µM*,-11%,50µM*,?
Cc1ccc(/C=C2/C(=O)NC(=O)N(CCc3ccc(F)cc3)C2=O)o1,?,?,50µM*,-19%,16%,5%
CN(CC(=O)N[C@H](CO)Cc1ccccc1)C(=O)[C@H](CCS(C)=O)NC(=O)[C@@H](N)Cc1ccc(O)cc1 (some centres undefined),nt,nt,nt,6%[19.4 µM],nt,nt
CC(C)C[C@H]1C(=O)N2CCCC2[C@]2(O)O[C@](NC(=O)[C@@H]3C=C4c5cccc6[nH]cc(c56)CC4N(C)C3)(C(C)C)C(=O)N12 (some centres undefined),-25%,?,-1%,?,0%,-20%
COC(=O)C1=C(C(=O)OC)C2OC1c1cc3ccccc3cc12,-16%,10%,40µM*,-18%,nt,-30%
CNC(=S)S,nt,nt,nt,15%[60.1 µM],nt,nt
COc1ccc(C=C2C(=O)NC(=S)NC2=O)cc1OC,-7%,?,45µM*,-5%,nt,16%
O=C1NC(=O)N(c2ccc3c(c2)OCO3)C(=O)/C1=C\c1ccc(-c2ccccc2C(=O)O)o1,10µM*,20µM*,56µM*,79µM*,10µM*,?
C[C@@H]1Cc2c(Cl)cc(C(=O)N[C@H](Cc3ccccc3)C(=O)O)c(O)c2C(=O)O1,nt,nt,nt,-1%[60.1 µM],nt,nt
COc1ccc2oc(=O)c(C(=O)NCCc3c(C)[nH]c4ccc(F)cc34)cc2c1,-16%,?,nt,4%,23%,-20%
CCOc1cccc(OCC)c2c(C)[n+](CC3CCCO3)c(C)c1-2 (centres undefined),45µM*,?,-35%,25µM*,22µM*,?
CN1[C@@H]2CC[C@H]1CC(O[C@@H](c1ccccc1)c1ccc(Cl)cc1)C2 (some centres undefined),nt,nt,nt,-13%[19.4 µM],nt,nt
COP(=O)(OC)/C(C=O)=N/Nc1ccc([N+](=O)[O-])cc1,-1%,36%,-5%,0%,22µM*,-4%
SMILES,Pol eta inh,Pol iota inh,WRN helicase inh,POLK inh,Pol beta inh,FEN1 inhibitor
CC(C)(C)[C@]1(O)C[C@@H]2OC(=O)CC23C(=O)O[C@@H]2OC(=O)[C@H](O)C231 (some centres undefined),nt,nt,nt,-8%[60.1 µM],nt,nt
O=C(CCl)c1ccc(Oc2ccc(C(=O)CCl)cc2)cc1,nt,nt,nt,-9%[19.4 µM],nt,nt
CCCCC(C#N)(Cn1cncn1)c1ccc(Cl)cc1 (centres undefined),nt,nt,nt,15%[60.1 µM],nt,nt
O=C1NC(=S)NC(=O)C1=Cc1c(Cl)cccc1Cl,-4%,17%,56µM*,-13%,nt,1%
O=C1NC(=O)N(Cc2ccco2)C(=O)/C1=C/c1ccc(-c2cccc([N+](=O)[O-])c2)o1,8.9µM*,7.9µM*,22µM*,22µM*,18µM*,?
O=C1NC(=O)C(=Cc2ccccc2Oc2ccc(F)cc2)C(=O)N1,-11%,111%,32µM*,5%,7%,0%
O=c1[nH]c(=S)n(-c2ccccc2)c(O)c1/C=N/N1CCCCC1c1cccnc1 (centres undefined),-23%,?,79µM*,6%,?,-8%
O=C(c1ccccc1NS(=O)(=O)c1ccc(Br)cc1)N1CCOCC1,-10%,3%,?,-3%,-10%,-5%
C=CCN1C(=O)NC(=O)/C(=C/c2cc3c4c(c2)CCCN4CCC3)C1=O,45µM*,20µM*,-29%,?,?,-9%
CCOc1cc(OP(=S)(OC)OC)nc(CC)n1,nt,nt,nt,13%[60.1 µM],nt,nt
COC(=O)C(O)C(O)(CCC(C)C)C(=O)OC1C(OC)=CC23CCCN2CCc2cc4c(cc2C13)OCO4 (centres undefined),nt,nt,nt,-4%[60.1 µM],nt,nt
CCN(CC)C(=O)Cn1cc(S(=O)(=O)CC(=O)NCc2ccc(C)cc2)c2ccccc21,-23%,30%,6%,-2%,nt,6%
CNCC(N)C(=O)O (centres undefined),nt,nt,nt,14%[60.1 µM],nt,nt
O=C1NC(=O)[C@]2(Cc3ccccc3N3CCN(c4ccccc4)CC32)C(=O)N1Cc1ccccc1 (some centres undefined),20µM*,?,-30%,-12%,-17%,-13%
O=C(Nc1cc[c]([Sb](=[O])([OH])[OH])cc1)c1ccccc1,nt,?,nt,6.3µM*,nt,40µM*
O=C(O)c1ccc2c(c1)C1C(Cl)C(Sc3ccccc3[N+](=O)[O-])CC1C(c1cccc([N+](=O)[O-])c1)N2 (centres undefined),22µM*,?,?,50µM*,?,?
C/C1=C\[C@@H](C)C/C=C/[C@H]2[C@@H]3O[C@]3(C)[C@@H](C)[C@H]3[C@H](Cc4c[nH]c5ccccc45)NC(=O)[C@]32C(=O)/C=C/C(=O)[C@@H]1O,?,?,-4%,?,22µM*,-2%
COc1ccc2c(c1)[C@@]13CCCCC1[C@@H](C2)N(C)CC3 (some centres undefined),nt,nt,nt,-2%[60.1 µM],nt,nt
O=C1NC(=O)C(=Cc2ccc(Oc3ccc([N+](=O)[O-])cc3)cc2)C(=O)N1,?,61%,25µM*,-16%,?,-10%
